Compound activity from PubChem BioAssay.
The list is not random: actives were taken first. Their share in the collection is about 12%.
Pf growth 96h: P. falciparum growth inhibition at 96 hour, primary screen for plastid delayed-death inhibitors. P. falciparum luciferase reporter growth, 96 h. 320,000 compounds, 6.9% hits. Potency, µM (doses to about 28.7 µM), without a hit: at the top dose activity change, negative = inhibition, usual class: inhibitors; further: on the % scale 0 is the no-effect control and ±100 the full control effect
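Parasite growth measured via integrated firefly luciferase reporter in P. falciparum. Infected erythrocytes at 2% hematocrit, 0.05% parasitemia final were treated 96 hours at 37 C under 5% CO2, and luminescence was read.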
SARS PLP yeast: inhibitors of SARS-CoV papain-like protease in yeast | S. cerevisiae expressing SARS-CoV PLpro, growth rescue | Potency, µM (series often up to 32.9 µM), without a hit: at the top dose activity, positive = growth rescue, usual class: activators | 330,000 compounds, 0.19% hits | AID 485353; calls by dose curve; further: 0% is about no effect; nearly all actives have a fitted effect of over 55% in size
Sm TGR inh: blocks Schistosoma mansoni thioredoxin glutathione reductase; 360,000 compounds, 3% hits; Potency, µM (highest dose often 114 µM), inactives show at the highest dose activity change, negative = inhibition, most hits filed as inhibitors; Q962Y6; purified TGR, DTNB reduction, TNB absorbance 405 nm; AID 485364; further: on the % scale 0 is the no-effect control and ±100 the full control effect; nearly all actives have a fitted effect of over 60% in size
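TGR 20 nM + NADPH 100 uM (dispensed conc.), cpd preinc 15 min RT; start with NADPH (500 uM addition) then DTNB (15 mM addition). Kinetic TNB absorbance, 405 nm filter. Four-parameter Hill fit across titration.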
Pf growth 48h: P. falciparum growth inhibition at 48 hours (one generation) | P. falciparum luciferase growth in erythrocytes, 48 h | Potency, µM (titrated, usually from 28.7 µM), for the others: at the highest dose activity change, negative = inhibition, most hits filed as inhibitors | 310,000 compounds, 5.9% hits | AID 504832; further: on the % scale 0 is the no-effect control and ±100 the full control effect
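First compound was added to culture medium, then infected red cells at 0.1% parasitemia and 2% hematocrit (final). After incubation at 37 C under 5% CO2, luciferase detection reagent was dispensed and light output recorded.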
AmpC no deterg: AmpC beta-lactamase inhibition without detergent; AmpC nitrocefin hydrolysis, absorbance 480 nm, 0.0001% Triton; Potency, µM (series often up to 57.1 µM), inactives show at the highest dose activity change, negative = inhibition, actives largely listed as inhibitors; 330,000 compounds, 0.52% hits;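 further: plate controls were no compound for no effect and no enzyme for full effect; nearly all actives have a fitted effect of over 20% in size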
Target sequence (P00811 whole entry, looked up): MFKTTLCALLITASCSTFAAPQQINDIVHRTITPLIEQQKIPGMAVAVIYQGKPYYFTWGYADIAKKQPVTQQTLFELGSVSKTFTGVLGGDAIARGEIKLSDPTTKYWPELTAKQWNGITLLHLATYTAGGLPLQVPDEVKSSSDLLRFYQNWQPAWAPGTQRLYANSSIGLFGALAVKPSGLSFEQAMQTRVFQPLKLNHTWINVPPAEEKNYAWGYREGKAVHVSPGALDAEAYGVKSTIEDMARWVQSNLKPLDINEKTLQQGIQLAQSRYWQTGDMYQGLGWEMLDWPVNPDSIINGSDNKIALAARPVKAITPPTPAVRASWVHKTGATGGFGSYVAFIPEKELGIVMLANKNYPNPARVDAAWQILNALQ
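AmpC (5.3 nM in the dispensed reagent) in 20 mM phosphate pH 7.0 with 0.01% (detergent screen) or 0.0001% Triton X-100 was preincubated with compounds for 15 min at room temperature. Nitrocefin was then added from an 800 uM solution, and hydrolysis was followed at 480 nm.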
AmpC detergent: inhibitors of E. coli AmpC beta-lactamase with detergent; 370,000 compounds, 0.041% hits; Potency, µM (doses to about 114 µM), for the others: at the top dose activity change, negative = inhibition, most hits filed as inhibitors; AmpC hydrolysis of nitrocefin, absorbance 480 nm, 0.01% Triton; P00811;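 further: 0% = no-compound wells and -100% = no-enzyme wells; nearly all actives have a fitted effect of over 25% in size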
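AmpC (5.3 nM in the dispensed reagent) in 20 mM phosphate pH 7.0 with 0.01% (detergent screen) or 0.0001% Triton X-100 was preincubated with compounds for 15 min at room temperature. Nitrocefin was then added from an 800 uM solution, and hydrolysis was followed at 480 nm.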
Starred values were filed as active, the others as inactive. Unless noted, the call rests on the fitted dose curve; in most records, active means well fitted curve in the direction sought with a large enough effect; inconclusive means small, poorly fitted or top-dose-only effect, or another doubt; inactive means no such curve, though single readings can be large; an effect the other way counts as inactive or inconclusive. Potency means the concentration at half of the fitted maximal effect.

`O=C(CCCn1c(=O)c2cccn2c2ccccc21)Nc1cc(C(F)(F)F)ccc1Cl` gave Sm TGR inh 2.7% and AmpC detergent -0.4%.
CC(C)(C)S(=O)(=O)c1ccccc1C(=O)O was read as Pf growth 96h 9.28µM*, SARS PLP yeast -1.0%, Sm TGR inh 0.0%, Pf growth 48h 158.9%, AmpC no deterg -7.2% and AmpC detergent -12.0%.
Screening O=C(c1ccccc1)c1nn(-c2ccccc2)c2nnc(Cc3ccccc3)c(=O)n12 returned Pf growth 96h 10.4µM*, SARS PLP yeast 8.7%, Sm TGR inh -1.3%, Pf growth 48h 10.4µM*, AmpC no deterg -10.7% and AmpC detergent -9.4%.
For COc1ccc(NC(=O)CN2CCN(CC(=O)Nc3ccccc3Cl)CC2)c(OC)c1 the results were Pf growth 96h 14.7µM*, SARS PLP yeast -7.5%, Sm TGR inh -22.8%, AmpC no deterg 75.3% and AmpC detergent 2.7%.
Screening O=C(C1CC1)N1CCN(c2ccnc3cc(Cl)ccc23)CC1 returned Pf growth 96h 7.38µM*, SARS PLP yeast 0.6%, Sm TGR inh 11.8%, Pf growth 48h -13.4%, AmpC no deterg -2.2% and AmpC detergent inconclusive.
`COc1ccccc1S(=O)(=O)Cc1ccc(C(=O)N2CCN(c3cccc(Cl)c3)CC2)o1` gave Pf growth 96h 3.8%, SARS PLP yeast 4.8%, Sm TGR inh -19.5%, Pf growth 48h 11.7µM*, AmpC no deterg 129.8% and AmpC detergent 40.1%.
Screening O=C(CSc1nc(O)cc(=O)n1-c1ccccc1)Nc1ccc2c3c(cccc13)CC2 returned Pf growth 96h 8.28µM*, SARS PLP yeast inconclusive, Sm TGR inh 1.9%, Pf growth 48h inconclusive, AmpC no deterg -45.0% and AmpC detergent -14.5%.
CN(C)S(=O)(=O)c1cccc(NC(=O)COc2cccc(C#N)c2)c1 was read as Pf growth 96h 7.8%, SARS PLP yeast 6.0%, Sm TGR inh 7.3%, Pf growth 48h 21.9%, AmpC no deterg -55.5% and AmpC detergent 0.5%.
COc1ccc(S(=O)(=O)N2CCOCC2)cc1NC(=O)c1cccc2c(=O)c(C)c(-c3ccccc3)oc12 was read as Pf growth 96h 2.08µM*, SARS PLP yeast 5.0%, Sm TGR inh -9.4%, Pf growth 48h 5.22µM*, AmpC no deterg -9.9% and AmpC detergent -0.9%.
CCOC(=O)c1[nH]c(C)c(C(=O)NCCc2ccccc2)c1C was read as Sm TGR inh -6.2% and AmpC detergent -4.5%.
Screening COc1cc(/C=C(/C#N)c2ccccc2)ccc1Oc1ccc([N+](=O)[O-])cn1 returned Pf growth 96h 0.928µM*, SARS PLP yeast -3.2%, Sm TGR inh -2.1%, Pf growth 48h 4.65µM*, AmpC no deterg -13.8% and AmpC detergent -0.9%.
Screening C/C(=N\N=C(N)N)c1ccc(Cl)c(Cl)c1 returned Pf growth 96h inconclusive, SARS PLP yeast -0.2%, Pf growth 48h 4.15µM*, AmpC no deterg -31.1% and AmpC detergent -1.9%.
Screening Cc1ccc(S(=O)(=O)CCC(=O)N2CCN(c3ccc([N+](=O)[O-])cc3)CC2)cc1 returned Pf growth 96h 16.6%, SARS PLP yeast -3.7%, Sm TGR inh 0.0%, Pf growth 48h 16.7%, AmpC no deterg 8.2% and AmpC detergent -4.1%.
Screening COc1ccccc1N1CCN(S(=O)(=O)CCNC(=O)C2CC2)CC1 returned Pf growth 96h 8.4%, SARS PLP yeast 0.5%, Sm TGR inh 45.7%, Pf growth 48h 23.6%, AmpC no deterg 1.1% and AmpC detergent -20.4%.
COC(=O)c1ccc(COc2ccc(-c3nnn(CC(=O)NC(C)(C)C)n3)cc2)cc1 was read as Pf growth 96h 7.38µM*, SARS PLP yeast inconclusive, Sm TGR inh 4.3%, Pf growth 48h inconclusive, AmpC no deterg 0.7% and AmpC detergent 3.9%.
`CCc1cc(=O)oc2c(C)c(OCC(=O)N3CCCc4ccccc43)ccc12` gave SARS PLP yeast -1.7%, Sm TGR inh -2.1%, Pf growth 48h 11.7µM*, AmpC no deterg -5.5% and AmpC detergent -12.7%.
`COc1cc(OC)c(NC(=O)C(C)n2c(=O)cc(-c3ccccc3)c3c(C)nn(C)c32)cc1Cl` (configuration not stated) gave Sm TGR inh -6.1% and AmpC detergent 7.2%.
Screening C#CCOc1c(Br)cc(C2C(C(=O)OC)=C(C)NC3=C2C(=O)c2ccccc23)cc1OCC (configuration not stated) returned Sm TGR inh 28.2µM* and AmpC detergent -0.6%.
CC(=O)c1cc(-c2ccccc2)n(CCC(=O)Nc2nc3c(C)cccc3s2)c1C was read as Sm TGR inh -0.7% and AmpC detergent -5.8%.
Screening COc1ccc(NC(=O)CCCn2c(=O)c3sccc3n(Cc3ccc(C)cc3C)c2=O)cc1 returned Pf growth 96h 8.28µM*, SARS PLP yeast -3.6%, Sm TGR inh -12.3%, Pf growth 48h -1.8%, AmpC no deterg -10.6% and AmpC detergent -7.4%.
For Cc1cc(NC(=O)CSc2nnnn2C)n(-c2ccccc2)n1 the results were Pf growth 96h -2.8%, SARS PLP yeast 0.9%, Sm TGR inh -0.8%, AmpC no deterg -9.6% and AmpC detergent -19.7%.
Screening O=C(c1ccc2c(c1)N(Cc1ccccc1)C(=O)c1ccccc1S2)N1CCCC1 returned Pf growth 96h inconclusive, SARS PLP yeast -25.7%, Sm TGR inh 5.3%, Pf growth 48h -39.3%, AmpC no deterg 106.0% and AmpC detergent 9.6%.
O=C1CN(C(=O)COc2ccc(Cl)cc2)C(c2ccc(F)cc2)c2cc(Cl)ccc2N1 (configuration not stated) was read as Sm TGR inh 1.8% and AmpC detergent 3.2%.
Screening CC1Nc2ccccc2C(=O)N1NS(=O)(=O)c1ccccc1 (configuration not stated) returned Pf growth 96h -83.1%, SARS PLP yeast -9.4%, Sm TGR inh 2.3%, Pf growth 48h 9.8%, AmpC no deterg -5.2% and AmpC detergent -8.9%.
`C=CCn1c(SCC(=O)Nc2ccccc2F)nc2ccccc2c1=O` gave Pf growth 96h -28.6%, SARS PLP yeast -6.0%, Sm TGR inh 79.4µM*, Pf growth 48h 8.1%, AmpC no deterg -24.1% and AmpC detergent 6.0%.
